In ChEMBL document CHEMBL1157539, “Thousands of chemical starting points for antimalarial lead identification” (Nature, 2010) one finds Inhibition data, which are given here for 30 compounds.

One may read the Inhibition as the relative decrease from the control value, in per cent.

Holding throughout (format): functional
The subject of test [1] is Plasmodium falciparum. Put plainly: GSK_TCMDC: Inhibition of Plasmodium falciparum 3D7 in whole red blood cells, using parasite LDH activity as an index of growth. Test compounds present at 2uM.
Test [2] concerns Plasmodium falciparum. Kind of test: GSK_TCMDC: Inhibition of Plasmodium falciparum Dd2 in whole red blood cells, using parasite LDH activity as an index of growth. Test compounds present at 2uM.
Another test relates to HepG2. Kind of test: GSK_TCMDC: Percent inhibition of human HepG2 cell line. Test compounds present at 10uM.

In the case of `CC(C)NCc1ccc(-c2cccc(NC(=O)c3ccc(Cl)cc3)c2)cc1.O=C(O)C(F)(F)F`, the Inhibition was found to be 100% with Plasmodium falciparum [1], 82% in the test with Plasmodium falciparum [2] and 20% in the test with HepG2.
Regarding `COc1ccc2nccc(NCC3(O)CCN(CC(O)c4ccc5c(c4)NC(=O)CS5)CC3)c2n1.Cl` (stereo not given), the Inhibition in the test on Plasmodium falciparum [1] was determined as 100%; in the test with Plasmodium falciparum [2], 3%; in the test with HepG2 it was 3%.
Regarding `COc1cccc(CNC[C@@H](O)[C@H](Cc2ccccc2)NC(=O)c2cc3c4c(c2)c(C(C)C)cn4CCS(=O)(=O)N3C)c1.O=CO`, the values for the Inhibition with Plasmodium falciparum [1], in the test with Plasmodium falciparum [2] and in the test on HepG2 were 98%, 98% and 21%, respectively.
On to `Cc1cccn2c(=O)c3cc(C(=O)NCCc4ccccc4)c(=N)n(CCCOC(C)C)c3nc12`, for which the Inhibition is 100% in the test on Plasmodium falciparum [1], 40% with Plasmodium falciparum [2] and 19% in the test on HepG2.
As to `Oc1cc2c(cc1CN1CCN(Cc3cccs3)CC1)CCC2`, the Inhibition in the test with Plasmodium falciparum [1] was 99%; in the test with Plasmodium falciparum [2], 91%; in the test with HepG2, 10%.
In the case of `O=C(Cn1c(CCc2cccc(F)c2F)cc(=O)c2ccccc21)N(CCN1CCCC1)Cc1ccc(-c2ccc(C(F)(F)F)cc2)cc1.O=C(O)C(O)C(O)C(=O)O`, the Inhibition in the test with Plasmodium falciparum [1] turned out to be 99%; in the test on Plasmodium falciparum [2], 57%; with HepG2, 89%.
Regarding `CCN(CC)CCNC(=O)c1ccc(NC(=O)c2oc3c(Cl)cccc3c2C)cc1`, the Inhibition was 98% in the test with Plasmodium falciparum [1], 68% with Plasmodium falciparum [2] and 24% in the test on HepG2.
For `CCOc1ccc(OCC)c(N2CCN(CCCCNC(=O)c3ccc(NC(=O)c4ccc(Cl)cc4)cc3)CC2)c1`, the figures for the Inhibition with Plasmodium falciparum [1], in the test with Plasmodium falciparum [2] and in the test on HepG2 were 97%, 40% and 13%, respectively.
In the case of `CS(=O)(=O)c1ccc2[nH]c(-c3cc(-c4ccc(OCCN5CCOCC5)cc4)cnc3N)nc2c1.O=C(O)C(F)(F)F`, the Inhibition in the test with Plasmodium falciparum [1] stood at 100%; in the test on Plasmodium falciparum [2], 99%; with HepG2 it was 43%.
As to `Cc1cc(NC(=O)Nc2cccc(Cl)c2Cl)c2ccccc2n1`, the Inhibition is recorded as 96% in the test on Plasmodium falciparum [1], 25% in the test with Plasmodium falciparum [2] and 0% in the test on HepG2.
`O=C(/C=C/c1ccc(Cl)c(Cl)c1)NCCCCCCN1CCCN(C(=O)Nc2cccc(Cl)c2)CC1`: the results for the Inhibition in the test on Plasmodium falciparum [1], in the test with Plasmodium falciparum [2] and in the test with HepG2 were 94%, 2% and 26%, respectively.
`Cl.Oc1ccc(CCCc2cc(Oc3c(I)cc(CCc4ncc[nH]4)cc3I)ccc2O)cc1`: the values for the Inhibition with Plasmodium falciparum [1], in the test with Plasmodium falciparum [2] and in the test on HepG2 were 95%, 7% and 26%, respectively.
As for `CCN(CCCN1CCCCC1)c1cc(C)nc(Nc2ccc(Cl)c(C(F)(F)F)c2)n1.O=C(O)C(F)(F)F`, the values for the Inhibition in the test with Plasmodium falciparum [1], in the test on Plasmodium falciparum [2] and with HepG2 were 96%, 55% and 43%, respectively.
For `CCN(CCCN1CCCCC1)c1cc(C)nc(Nc2cc(C(F)(F)F)ccc2C)n1.O=C(O)C(F)(F)F`, the Inhibition came to 96% with Plasmodium falciparum [1], 41% with Plasmodium falciparum [2] and 35% in the test with HepG2.
`COc1ccc(-c2cccc(NC(=O)c3ccc(Cl)cc3)c2)cc1CN1CCC(O)CC1.O=C(O)C(F)(F)F`: the Inhibition came to 100% with Plasmodium falciparum [1], 43% with Plasmodium falciparum [2] and 51% in the test with HepG2.
Consider `CC(C)Nc1cc(C(=O)N[C@@H](Cc2ccccc2)[C@H](O)CNC(C)(C)c2cccc(C(F)(F)F)c2)cc(N2CCCCS2(=O)=O)c1.O=CO`, for which the figures for the Inhibition with Plasmodium falciparum [1], in the test on Plasmodium falciparum [2] and in the test on HepG2 were 98%, 98% and 9%, respectively.
As to `CN1CCC(Oc2ccc(CN3CC[C@H](NC(=O)c4ccc(Cl)c(F)c4)C3)c3ccccc23)C1.O=C(O)C(F)(F)F` (stereo not given in full), the Inhibition in the test on Plasmodium falciparum [1] was 100%; in the test with Plasmodium falciparum [2], 65%; with HepG2 it was 51%.
Turning to `Br.CCCCC(NCC)c1ccc(OCCOc2ccc(C(CCCC)NCC)cc2)cc1` (stereo not given), the Inhibition amounted to 100% with Plasmodium falciparum [1], 99% in the test with Plasmodium falciparum [2] and 100% in the test on HepG2.
In the case of `O=C(Nc1cc(C(F)(F)F)cc(C(F)(F)F)c1)c1cc(Cl)ccc1O` [IMD-0354], the Inhibition came out at 90% with Plasmodium falciparum [1], 98% in the test with Plasmodium falciparum [2] and 84% in the test on HepG2.
For the compound `Cn1cncc1CNCc1ccc(-c2cccc(-c3nc4ccccc4[nH]3)c2)cc1.O=C(O)C(F)(F)F`, the Inhibition with Plasmodium falciparum [1] is 100%; in the test on Plasmodium falciparum [2], 92%; in the test with HepG2, 19%.
`CN1CCC(NCc2cccc(-c3cccc(S(=O)(=O)NCc4ccccc4)c3)c2)CC1.O=C(O)C(F)(F)F`: the Inhibition in the test with Plasmodium falciparum [1] is given as 100%; in the test on Plasmodium falciparum [2], 6%; in the test with HepG2, 57%.
Consider `Cn1cncc1C(=O)Nc1ccc(-c2ccc(-c3nc4cc(C(F)(F)F)ccc4[nH]3)cc2)cc1`, for which the values for the Inhibition with Plasmodium falciparum [1], in the test on Plasmodium falciparum [2] and in the test with HepG2 were 100%, 33% and 24%, respectively.
Take `Cc1cc(N)nc2ccc(-c3cccc(CN)c3)cc12`: the figures for the Inhibition with Plasmodium falciparum [1], in the test on Plasmodium falciparum [2] and with HepG2 were 100%, 59% and 2%, respectively.
The like results for `COc1ccc(-c2ccccc2CNc2nc(NCCc3ccc(O)cc3)nc(N3CCNCC3)n2)cc1.O=C(O)C(F)(F)F` were, in that order, 86%, 3% and 48%.
Turning to `CCN(CC)CCNC(=O)c1ccc(Nc2ncc([N+](=O)[O-])c(Nc3ccccc3OC)n2)cc1.Cl`, the results for the Inhibition in the test on Plasmodium falciparum [1], with Plasmodium falciparum [2] and in the test with HepG2 were 97%, 58% and 59%, respectively.
In the case of `Cc1ccc(Oc2c(-c3ccccc3CN3CCCC3CN(C)C)cnn(C)c2=O)cn1.O=C(O)C(F)(F)F` (stereo not given), the values for the Inhibition in the test with Plasmodium falciparum [1], with Plasmodium falciparum [2] and in the test with HepG2 were 88%, 9% and 0%, respectively.
Turning to `NC(=O)Nc1ccc2c(Nc3ccc(OCc4ccccc4)cc3)ncnc2c1`, the Inhibition is on record as 84% in the test with Plasmodium falciparum [1], 20% with Plasmodium falciparum [2] and 0% in the test on HepG2.
As to `COc1ccc(CCN2CCC(Nc3nc4ccccc4n3CCc3ccc(OC)cc3)CC2)cc1.Cl`, the Inhibition in the test on Plasmodium falciparum [1] stood at 100%; in the test with Plasmodium falciparum [2] it was 88%; in the test on HepG2 it was 34%.
The like results for `O=C(Nc1ccc(Oc2ccccc2)cc1)N1CCC(CCN2CCC(c3c[nH]c4ccccc34)CC2)CC1` were, in that order, 100%, 36% and 42%.
As for `CCCC(C(=O)OCCNC)(c1ccccc1)c1ccccc1.Cl`, the values for the Inhibition in the test with Plasmodium falciparum [1], with Plasmodium falciparum [2] and with HepG2 were 98%, 96% and 7%, respectively.
